Shown are actives, neighbours in structure and some others; about 3.6% of the full set was active somewhere.
HSP90 refold inh: blocks HSP90-mediated luciferase refolding in reticulocyte lysate | Rabbit reticulocyte lysate, luciferase refolding luminescence, 3 h | inhibition, % at 5.6 µM | hit rate 0.91% among 290,000 | AID 1789;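 active means inhibition above the screen-wide mean plus 3 SD, computed separately per campaign, cut at about 16% in these data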;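 further: 0% = DMSO wells and 100% = 60 µM geldanamycin wells; inhibitors lower the luminescence because luciferase stays unfolded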
CF NFkB inh: cystic fibrosis NF-kB activation inhibition; KKLEB NF-kB-GFP reporter, PAF-induced, GFP fluorescence overnight; inhibition, % at 5 µM; hit rate 0.86% among 360,000; AID 588850;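 active means at least 50% inhibition at 5 µM, scaled per plate between neutral and stimulator controls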;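 further: PAF is a Pseudomonas aeruginosa culture filtrate used as stimulus; plate controls were PAF-stimulated DMSO wells for no effect and unstimulated DMSO wells for full effect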
Peg3 prom inh-1: inhibitors of Peg3 promoter; HeLa PEG-Prom luciferase reporter, luminescence, overnight; inhibition, % at 20 µM; hit rate 1.7% among 360,000;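 active means inhibition of at least 50% at 20 µM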
LGR2 inh: Drosophila LGR2 receptor signaling inhibition. HEK293 LGR2, CRE-luciferase, bursicon-stimulated, 4 h. inhibition, % at 9.99 µM. hit rate 0.35% among 380,000. AID 720647;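 active means drop in luminescence signal, shown as inhibition above about 50% in the replicate tests, limit read from the data, passing the limit was not always enough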;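 further: agonist challenge used bursicon conditioned medium at about half maximal strength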
KKLEB cytotox: counter-screen for CF NF-kB inhibitors: cytotoxicity | AID 602141 | hit rate 0.36% among 360,000 | activity change (cytotoxicity), % at 5 µM | KKLEB CF airway cells viability, ATPlite luminescence, overnight; active compounds read low; cells stimulated with P. aeruginosa culture filtrate;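 active means corrected activity change at or below -50% at 5 µM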
Mdm2-MdmX inh: inhibitors of human Mdm2/MdmX interaction | O15151+Q00987 | SaOS-2 split-luciferase Mdm2/MdmX complementation, luminescence | inhibition, % at 8 µM | hit rate 3% among 330,000;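 active means inhibition of at least 50% at 8 µM in the primary screen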
HSP90 confirm: confirmation of HSP90 inhibitors. shares compounds with HSP90 refold inh. rabbit reticulocyte lysate, luciferase refolding luminescence, 3 h. inhibition, % at 5.9 µM. hit rate 64% among 2,300; in the data active means inhibition above about 18%;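 further: 0% = vehicle wells and 100% = reference inhibitor wells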
FLuc counter-1: firefly luciferase inhibition, HSP90 counter-screen; purified native firefly luciferase, luminescence; hit rate 48% among 2,300; shares compounds with HSP90 refold inh; inhibition, % at 5.9 µM;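 active means inhibition above the mean inhibition of all tested sample wells plus 3 SD, cut at about 10% in these data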;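 further: 0% = DMSO with luciferase and 100% = wells lacking luciferase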
Target sequence (P08659 whole entry, looked up): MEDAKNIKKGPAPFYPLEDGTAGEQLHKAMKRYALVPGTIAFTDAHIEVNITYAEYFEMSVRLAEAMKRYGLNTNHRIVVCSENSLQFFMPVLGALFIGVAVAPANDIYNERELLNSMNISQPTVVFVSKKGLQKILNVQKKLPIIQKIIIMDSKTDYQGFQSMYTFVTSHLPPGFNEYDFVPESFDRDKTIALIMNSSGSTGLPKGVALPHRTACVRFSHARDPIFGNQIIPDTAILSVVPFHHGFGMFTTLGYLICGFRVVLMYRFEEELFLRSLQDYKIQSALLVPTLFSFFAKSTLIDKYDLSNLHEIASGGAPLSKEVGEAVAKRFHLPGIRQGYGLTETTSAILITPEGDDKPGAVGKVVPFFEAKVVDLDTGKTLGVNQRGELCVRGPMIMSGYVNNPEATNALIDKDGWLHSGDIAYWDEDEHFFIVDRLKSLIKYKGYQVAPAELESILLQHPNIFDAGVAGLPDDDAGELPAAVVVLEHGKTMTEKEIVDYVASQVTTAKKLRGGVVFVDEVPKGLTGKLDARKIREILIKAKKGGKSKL
Mdm2 MdmX conf: confirmation of human Mdm2/MdmX interaction inhibitors; Mdm2-MdmX binding, luminescent assay; shares compounds with Mdm2-MdmX inh; inhibition, % at 8 µM; hit rate 55% among 10,000; in the data active means inhibition above about 40%
FLuc counter-2: counter-screen for Mdm2/MdmX inhibitors: full-length luciferase | inhibition, % at 8 µM | shares compounds with Mdm2-MdmX inh | SaOS-2 full-length luciferase counterscreen, luminescence | hit rate 77% among 6,200;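 active means mean inhibition at 8 µM reaching about 37%, which flags the compound as non-specific, limit read from the data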;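 further: p53-null SaOS-2 cells with luciferase driven by a doxycycline-inducible promoter; compound on cells about two nights before reading with doxycycline added after day one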
Peg3 prom inh-2: Peg3 promoter inhibition confirmation | shares compounds with Peg3 prom inh-1 | HeLa PEG-Prom luciferase reporter, luminescence, overnight | inhibition, % at 20 µM | hit rate 84% among 1,300 | AID 602417;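 active means at 20 µM dose, 40% or more inhibition averaged across four replicates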
The depositor's hits bear a star; . = not tested or not shown.

SMILES | HSP90 refold inh | CF NFkB inh | Peg3 prom inh-1 | LGR2 inh | KKLEB cytotox | Mdm2-MdmX inh | HSP90 confirm | FLuc counter-1 | Peg3 prom inh-2 | others
COc1ccc(NC(=O)COc2ccc(C)c(C)c2)cc1S(=O)(=O)N1CCCCC1 | . | 11.6 | -71.1 | 2.6 | -11.8 | -0.9 | . | . | .
Cc1cnc(NC(=O)c2ccc(OCC3CCCO3)cc2)s1 (stereo not drawn) | 46.9* | 16.5 | 52.9* | 86.9* | -42.3 | -9.3 | 59.6* | 51.3* | 10.7
Cc1ccc(-n2cccc2C(=O)NS(=O)(=O)c2ccc(C)cc2)cc1 | 4.0 | 8.1 | -4.0 | 2.4 | -4.0 | 4.3 | . | . | .
COc1ccc(NC(=O)N(C)C[C@@H]2Oc3ccc(NS(C)(=O)=O)cc3C(=O)N([C@H](C)CO)C[C@@H]2C)cc1 | . | . | . | -17.0 | . | . | . | . | .
O=C(NCCc1ccccc1)c1ccc2c(c1)OCO2 | 75.6* | 10.9 | 57.8* | 78.8* | -4.7 | 66.5* | 83.2* | 78.1* | 51.8* | Mdm2 MdmX conf=57.0*;FLuc counter-2=51.6*
Cc1ccccc1OCC(=O)Nc1cccc(C(=O)O)c1 | 96.9* | 11.4 | 84.4* | 101.3* | -2.5 | . | 91.5* | 86.2* | 84.8*
COc1ccc(OCC(O)CN2CCC(CN3C(=O)c4cccc5cccc(c45)C3=O)CC2)cc1 (stereo not drawn) | . | -17.0 | 12.3 | 17.9 | -4.2 | 18.7 | . | . | .
C[C@H](CO)N1C[C@H](C)[C@@H](CN(C)C)Oc2ncc(C#CCN(C)C)cc2C1=O | . | . | . | 6.0 | . | . | . | . | .
CCOc1ccc(NC(=O)c2ccccn2)cc1 | 82.5* | -17.2 | 66.6* | 95.4* | -30.7 | 28.4 | 87.9* | 79.6* | 46.4*
C[C@@H]1CN([C@@H](C)CO)C(=O)c2cc(NC(=O)Cn3cnnn3)ccc2O[C@@H]1CN(C)Cc1ccc(C(=O)O)cc1 | . | . | . | 13.0 | . | . | . | . | .
CCOc1ccc(NC(=O)C(CC(=O)O)Cc2ccccc2)cc1 (stereo not drawn) | 1.0 | 10.3 | 24.7 | -3.0 | 5.2 | -3.4 | . | . | .
CCS(=O)(=O)Nc1ccc2c(c1)C(=O)N(C)C[C@H](OC)[C@@H](C)CN(CC1CCCCC1)[C@H](C)CO2 | . | . | . | 2.1 | . | . | . | . | .
CCOc1ccc(NC(=O)Nc2cccc(C(=O)O)c2)cc1 | 88.9* | -15.1 | 84.6* | 104.6* | -0.9 | 70.2* | 89.6* | 85.5* | 74.8* | Mdm2 MdmX conf=70.5*;FLuc counter-2=21.3
Nc1ccc(-c2nc3ccc(C(=O)O)cc3s2)cc1 | 99.6* | 8.2 | 100.9* | 101.9* | 3.2 | . | 100.8* | 91.9* | 93.8*
O=C(NC(=Nc1nc2ccccc2o1)NC(=O)c1ccccc1)c1ccccc1 | -1.6 | -19.7 | -94.8 | -67.3 | 8.2 | -45.7 | . | . | .
N/C(=N\OC(=O)c1ccccc1Cl)c1ccccn1 | 72.7* | -17.0 | 59.2* | 95.0* | -36.9 | 6.4 | 67.6* | 88.6* | 6.1
CC12CCC(=O)C=C1CCC1C2C(=O)CC2(C)C1CC[C@]2(O)C(=O)CO (stereo partly drawn) | -6.8 | 5.3 | -9.9 | 13.5 | -8.8 | 15.7 | . | . | .
Nc1c(C(=O)Nc2cccc(C(=O)O)c2)sc2nc3c(cc12)CCCC3 | 91.4* | 13.2 | 69.1* | 76.0* | -16.9 | -1.8 | 97.1* | 89.7* | 54.9*
O=C(Nc1ccccc1Cl)NC1(C(=O)NCCCN2CCOCC2)CCCCC1 | 4.5 | 4.8 | -6.1 | . | -4.1 | 25.1 | . | . | .
Clc1ccccc1/C=C/c1nc(-c2ccccn2)no1 | 64.0* | 5.9 | 61.3* | 98.4* | -38.0 | 66.4* | 86.0* | 82.9* | 46.8* | Mdm2 MdmX conf=54.4*;FLuc counter-2=94.5*
O=C(C[C@@H]1C[C@H]2c3cc(NC(=O)NC4CCCC4)ccc3O[C@H]2[C@H](CO)O1)NCC1CC1 | . | . | . | -12.6 | . | . | . | . | .
CN(C)c1ccc(/C=C/c2nc3ccccc3s2)cc1 | 76.4* | -31.1 | 102.1* | . | -83.1* | 64.1* | 92.1* | 90.1* | 66.6* | Mdm2 MdmX conf=-41.6
COc1ccc(C(=O)O/N=C(\N)c2ccccn2)cc1 | 80.0* | 2.4 | 98.8* | 102.6* | -6.8 | 96.7* | 86.5* | 91.9* | 91.9* | Mdm2 MdmX conf=93.7*;FLuc counter-2=24.2
COc1ccc(S(=O)(=O)Nc2ccc3c(c2)C(=O)N([C@H](C)CO)C[C@@H](C)[C@@H](CN(C)Cc2ccc(C(=O)O)cc2)OCCCC[C@H](C)O3)cc1 | . | . | . | 1.5 | . | . | . | . | .
N/C(=N\OC(=O)c1ccc(Cl)cc1)c1ccccn1 | 57.1* | -9.4 | 78.3* | 89.9* | -23.3 | -29.2 | 19.7* | 89.3* | -6.0
SMILES | HSP90 refold inh | CF NFkB inh | Peg3 prom inh-1 | LGR2 inh | KKLEB cytotox | Mdm2-MdmX inh | HSP90 confirm | FLuc counter-1 | Peg3 prom inh-2 | others
CCCS(=O)(=O)c1cnc(C2COc3ccccc3O2)nc1N (stereo not drawn) | 92.6* | -4.1 | 87.8* | 94.5* | -8.1 | 81.5* | 87.7* | 80.1* | 76.5* | Mdm2 MdmX conf=84.9*;FLuc counter-2=47.6*
CO[C@@H]1CN(C)C(=O)c2ccc(NC(=O)C3CCCC3)cc2OC[C@@H](C)N(CCC(F)(F)F)C[C@H]1C | . | . | . | 11.9 | . | . | . | . | .
Cc1ccc2nc(-c3ccccc3)cn2c1 | 85.9* | -14.0 | 89.1* | . | 5.3 | 67.4* | 91.8* | 83.0* | 77.5* | Mdm2 MdmX conf=58.0*;FLuc counter-2=32.2
O=c1c(Cl)c(N2CCCCC2)cnn1-c1nc2ccccc2[nH]1 | 65.3* | 4.2 | 88.0* | . | -56.1* | 52.5* | 86.1* | 79.6* | 67.0* | Mdm2 MdmX conf=56.3*;FLuc counter-2=62.6*
COC(=O)N(C)C[C@@H]1OCc2ccccc2-c2ccccc2C(=O)N([C@@H](C)CO)C[C@@H]1C | . | . | . | -8.9 | . | . | . | . | .
O=C(C1CC1)N1CC2(C1)[C@@H](c1ccccc1)[C@@H](CO)N2CCC(F)(F)F | . | . | . | 8.8 | . | . | . | . | .
Cc1ccc(C(=O)Nc2cc3ccccc3oc2=O)cc1 | 49.7* | 18.0 | 90.3* | 99.1* | -45.5 | 88.5* | 97.8* | 92.1* | 61.7* | Mdm2 MdmX conf=85.2*;FLuc counter-2=31.8
O=C(NC1Cc2ccccc2C1)[C@@H]1[C@@H](CO)[C@@H]2Cn3c(ccc(C4=CCCCC4)c3=O)[C@H]1N2CC1CC1 | . | . | . | -13.5 | . | . | . | . | .
C[C@H]1CN([C@@H](C)CO)C(=O)c2cc(NC(=O)Cn3cnnn3)ccc2O[C@H]1CN(C)S(=O)(=O)c1cn(C)cn1 | . | . | . | -9.8 | . | . | . | . | .
O=C(/C=C\Nc1ccc2c(c1)OCO2)c1ccccn1 | 71.3* | -16.7 | 84.6* | . | -54.5* | 72.2* | 95.6* | 90.3* | 71.2* | Mdm2 MdmX conf=64.5*;FLuc counter-2=38.9*
COC(=O)c1nn(-c2ccc3c(c2)CCN3C(C)=O)cc1O | 85.5* | -19.4 | 89.5* | . | -1.3 | 50.7* | 87.8* | 74.2* | 83.6* | Mdm2 MdmX conf=67.8*;FLuc counter-2=31.0
C[C@@H]1CN([C@@H](C)CO)C(=O)c2cc(NC(=O)C3CCCCC3)ccc2O[C@@H]1CN(C)Cc1ccc(-c2ccccc2)cc1 | . | . | . | 14.7 | . | . | . | . | .

Assay outcomes deposited in PubChem by several laboratories.
